Dicer processing = inhibitors of human Dicer processing of pre-microRNA; cat-ELCCA pre-miR-21 Dicer processing, chemiluminescence; hits give high values; z-score at 25 µM; 47,000 tested, 6% active; AID 1347074; Q9UPY3; in the data active = z-score above about 3, passing the limit was not always enough;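 note: plate controls were vehicle for no effect and no enzyme for full effect; higher signal means more uncleaved substrate so more Dicer inhibition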
Target sequence (Q9UPY3 whole entry, looked up): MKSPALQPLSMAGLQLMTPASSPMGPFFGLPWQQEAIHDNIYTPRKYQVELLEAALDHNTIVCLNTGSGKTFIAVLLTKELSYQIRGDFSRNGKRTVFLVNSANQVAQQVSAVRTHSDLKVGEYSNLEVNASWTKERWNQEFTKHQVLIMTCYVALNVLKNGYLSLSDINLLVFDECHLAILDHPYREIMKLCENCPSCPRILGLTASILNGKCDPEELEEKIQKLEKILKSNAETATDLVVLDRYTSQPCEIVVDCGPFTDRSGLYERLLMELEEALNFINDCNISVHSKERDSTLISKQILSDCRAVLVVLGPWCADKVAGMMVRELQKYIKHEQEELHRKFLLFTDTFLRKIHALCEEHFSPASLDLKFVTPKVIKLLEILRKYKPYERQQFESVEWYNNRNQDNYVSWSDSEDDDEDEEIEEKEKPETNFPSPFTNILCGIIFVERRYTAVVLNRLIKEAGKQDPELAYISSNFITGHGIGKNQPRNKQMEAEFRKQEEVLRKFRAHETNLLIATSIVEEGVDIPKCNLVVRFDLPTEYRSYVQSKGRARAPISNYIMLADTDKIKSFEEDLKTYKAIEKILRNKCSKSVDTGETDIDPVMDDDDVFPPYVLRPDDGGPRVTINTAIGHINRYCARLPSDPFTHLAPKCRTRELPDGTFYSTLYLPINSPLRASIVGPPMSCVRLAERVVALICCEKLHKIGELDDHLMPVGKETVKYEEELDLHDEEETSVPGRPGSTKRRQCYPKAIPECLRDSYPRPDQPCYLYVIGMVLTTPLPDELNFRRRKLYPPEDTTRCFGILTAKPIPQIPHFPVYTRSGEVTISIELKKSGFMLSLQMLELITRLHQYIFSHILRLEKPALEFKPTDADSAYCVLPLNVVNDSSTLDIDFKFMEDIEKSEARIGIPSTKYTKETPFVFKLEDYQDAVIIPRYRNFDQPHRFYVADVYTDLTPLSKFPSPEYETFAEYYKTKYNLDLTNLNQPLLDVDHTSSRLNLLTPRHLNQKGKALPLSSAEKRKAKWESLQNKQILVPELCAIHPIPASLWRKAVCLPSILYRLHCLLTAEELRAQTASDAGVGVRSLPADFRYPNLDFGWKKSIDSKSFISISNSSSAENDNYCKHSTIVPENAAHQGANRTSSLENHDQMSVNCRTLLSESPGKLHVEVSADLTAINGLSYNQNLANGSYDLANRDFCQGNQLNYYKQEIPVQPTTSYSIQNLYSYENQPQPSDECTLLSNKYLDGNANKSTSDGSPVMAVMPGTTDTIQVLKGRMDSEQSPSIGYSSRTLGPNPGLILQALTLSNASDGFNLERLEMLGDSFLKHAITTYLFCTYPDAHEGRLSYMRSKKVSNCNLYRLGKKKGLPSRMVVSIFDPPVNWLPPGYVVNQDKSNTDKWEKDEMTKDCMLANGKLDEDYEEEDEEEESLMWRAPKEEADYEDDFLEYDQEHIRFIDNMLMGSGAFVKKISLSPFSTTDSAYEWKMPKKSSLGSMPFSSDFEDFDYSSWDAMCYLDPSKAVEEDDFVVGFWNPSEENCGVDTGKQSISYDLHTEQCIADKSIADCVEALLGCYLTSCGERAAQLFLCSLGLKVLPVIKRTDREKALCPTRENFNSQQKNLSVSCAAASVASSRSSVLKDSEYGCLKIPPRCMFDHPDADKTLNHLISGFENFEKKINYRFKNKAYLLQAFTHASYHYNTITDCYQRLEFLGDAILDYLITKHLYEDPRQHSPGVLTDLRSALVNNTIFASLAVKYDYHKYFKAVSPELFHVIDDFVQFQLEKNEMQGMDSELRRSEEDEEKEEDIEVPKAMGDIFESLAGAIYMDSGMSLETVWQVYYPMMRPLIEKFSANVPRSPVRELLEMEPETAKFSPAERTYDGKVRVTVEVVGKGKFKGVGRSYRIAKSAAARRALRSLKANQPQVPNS
Starred values were filed as active, the others as inactive. The full list was thinned out, with hits kept by preference.

SMILES | Dicer processing
Cc1onc(-c2ccccc2)c1CSc1n[nH]c(=O)n1Cc1ccco1 | -1.5
Cc1c2occ(-c3ccc4c(c3)OCO4)c2cc2c1oc(=O)c1ccccc12 | 0.19
O=C1CC(NCC2CCCO2)C(=O)N1c1ccccc1 (centres undefined) | -1.7
CCn1cc(C(=O)O)c(=O)c2cnc(N3CCCC3)nc21 | 4.5*
COc1ccc(C(Nc2cc(C)ccn2)c2ccc3cccnc3c2O)cc1OC (centres undefined) | 11*
CCCCOC(=O)C1=C(C)NC2=C(C(=O)CCC2)C1c1ccc(C(=O)OC)cc1 (centres undefined) | -0.53
c1ccc2c(-c3csc(-c4ccc(-c5ccno5)s4)n3)csc2c1 | -1.4
CS(=O)(=O)c1ccc2nc(NC(=O)CCCC(=O)O)sc2c1 | 0.15
S=c1[nH]c(=S)c2cnc(N3CCN(c4ccccc4)CC3)nc2[nH]1 | 0.45
Cc1nnc(N2C(=O)c3oc4ccccc4c(=O)c3C2c2cccc(Cl)c2)s1 (centres undefined) | -0.52
COC(=O)c1scc(Br)c1OC(=O)c1ccc(C(C)(C)C)cc1 | -1.4
Cc1cccc(Cl)c1Oc1c([N+](=O)[O-])c(C)nn1C | -2.9
O=C(Cn1nc(-c2ccc(Br)cc2)c2ccccc2c1=O)c1ccccc1 | -1.1
COc1cc([N+](=O)[O-])c(C)cc1Sc1ccc(C)cc1 | -0.13
O=C(COc1ccc2ccccc2c1)OCC(=O)c1ccccc1 | 0.85
NC(=O)CSc1nc(=O)cc(N)n1-c1ccc(F)cc1 | -0.36
Cc1cc(=O)oc2cc(NS(=O)(=O)c3ccccc3)ccc12 | 1.4
Cn1c2c(c(=O)[nH]c1=O)C(c1ccc(Br)cc1)C1=C(N2)c2ccccc2C1=O (centres undefined) | 1.2
Cc1nn2c3c(cnc2c1-c1ccccc1)C(=O)CC(c1ccc(Cl)cc1)C3 (centres undefined) | 0.4
O=S(=O)(O)c1ccc2nc(-c3ccccc3)[nH]c2c1 | 0.87
C=CCOc1ccc(C2c3c(oc4ccccc4c3=O)C(=O)N2Cc2ccc3c(c2)OCO3)cc1 (centres undefined) | 0.4
Fc1ccc2[nH]cc(-c3nnnn3-c3ccc(Br)cc3)c2c1 | 2.9
CCOC(=O)CCCSc1nc(N)c2c3c(sc2n1)CCCC3 | 3.1*
COc1ccc(-c2cc(C(=O)O)c3ccccc3n2)cc1OC | 1.7
Cc1ccc2c(c1)nnc1n[nH]c(=O)n12 | -0.89
SMILES | Dicer processing
COc1ccc(-n2c(C)c([N+](=O)[O-])c3ccc(O)c(CN4CCCCC4)c32)cc1 | 3.5*
CCOC(=O)Oc1ccc2c(=O)c(Oc3ccccc3Br)coc2c1 | 0.73
CCN(CC)CCCC(C)Nc1nc(C)nc2ccccc12 (centres undefined) | 4.3*
C=CCNc1nc(C2(C)CC3(CC(COCC(C)C)OC3=O)C(=O)O2)cs1 (centres undefined) | 3.1*
Nc1nc(-c2cccnc2)nn1C(=O)c1ccccc1 | -1.1
CN1CNc2c(c(=O)n(C)c(=O)n2C)C1 | -2.5
c1ccc2sc(NC3=NCN(Cc4ccc5c(c4)OCO5)CN3)nc2c1 | 2.8
N#Cc1c(-c2cccnc2)c2c([nH]c1=O)-c1ccccc1SC2 | 0.62
Cc1nn(-c2ccccc2)cc1/C=N/NC(=O)CN1c2ccccc2Sc2ccccc21 | 0.48
CCOC(=O)/C(C#N)=C/Nc1cc(C)c(OS(=O)(=O)c2cc(Cl)cc(Cl)c2)c(Cl)c1 | -1.3
Cc1nn(CC(N)=O)c(C)c1[N+](=O)[O-] | -0.68
CCC(C)OC(=O)COc1ccc2c(=O)c(Oc3cc(C)ccc3C)coc2c1 (centres undefined) | 7.7
Cc1ccc2cc3c(nc2c1)N(c1ccccc1)CC3 | -2.5
O=C(Nc1ccccc1F)c1cc2n(n1)C(C(F)(F)F)CC(c1ccco1)N2 (centres undefined) | -0.64
O=S(=O)(c1ccc(Cl)c2ccccc12)N1CCN(c2ccccc2)CC1 | 1.5
COC(=O)CCC(C)[C@H]1CCC2C3C(C[C@H](O)[C@@]21C)[C@@]1(C)CC[C@@H](O)CC1C[C@H]3O (some centres undefined) | 1.1
N#CC1=C2N=C(N)c3ccccc3N2C2=C(C(=O)CC(c3ccccc3)C2)C1c1cccs1 (centres undefined) | 3
N/C(=N\O)C1CSc2ccccc2C1=O (centres undefined) | 2.1
S=C(NCc1csc2ccccc12)c1ccccc1 | -1.4
Cc1ccc(N2C(=O)c3oc4ccccc4c(=O)c3C2c2ccccc2)nc1 (centres undefined) | 0.17
CCOc1ccc(C(Nc2ccccn2)c2ccc3ccc(C)nc3c2O)cc1C (centres undefined) | 3.5*
CCc1ccc(C2C(C(=O)OCC3CCCO3)=C(C)NC3=C2C(=O)CC(C)(C)C3)cc1 (centres undefined) | 7*
FC(F)(F)c1cccc(NNC(=S)Nc2ccccc2)c1 | -0.98
COc1ccc2nc(C)cc(Nc3ccccc3OC)c2c1 | 3.3*
O=C(CSC1=NCCS1)Nc1nc2ccccc2s1 | -0.6
SMILES | Dicer processing
Clc1ccc(Oc2nc(-c3cccnc3)nc3ccccc23)cc1 | 1.4
CC(C)CCn1c(=O)[nH]c2ccccc21 | 0.96
CC(C)Cc1ccc(C2=CC(c3ccc(C#N)cc3)C(C(N)=O)C(=O)N2)cc1 (centres undefined) | 0.79
COc1cccc(OC)c1NC(=O)NC(=O)c1c(OC)cccc1OC | 0.75
Cc1cc(C)c2cc(C(=O)NCCc3ccccc3)[nH]c2c1 | -3.8
CC1=CC(C)(C)N(S(=O)(=O)c2ccc(F)cc2)c2ccc(C)cc21 | -0.75
CC(C)(C)NC(=O)NC(=O)c1ccc(Oc2ccc(C(F)(F)F)cc2[N+](=O)[O-])cc1 | 3.8*
COC(=O)c1c(NC(=O)CCCC(=O)O)sc2c1CCC(C)C2 (centres undefined) | -1.3
CNS(=O)(=O)c1ccc2[nH]c(=O)c(=O)[nH]c2c1 | 0.69
CCOC(=O)c1sc(/S(C)=N/S(=O)(=O)c2ccccc2Cl)c2c1CCC=C2 (centres undefined) | -0.64
Cc1ccc(-c2cnc(NCc3ccc(Br)cc3)n2C)cc1 | 3.3*
Cc1n[nH]c(=O)nc1NCC1CCCO1 (centres undefined) | 5.8*
CCc1ccc(NCN2C(=O)c3ccccc3C2=O)cc1 | 2.7
N#C/C(=C\Nc1ccc(C(F)(F)F)cc1Cl)C(=O)c1ccsc1 | 0.64
CCOC(=O)C1CCCN(C(=O)S(=O)(=O)c2ccc(-c3csc(C)n3)s2)C1 (centres undefined) | -0.22
C=C(C1CC1)N(C(=O)c1ccc(F)cc1)c1ccc(OC)cc1 | -1.3
O=C(NCC1CN(Cc2ccccc2)CCO1)c1ccc(N2CCOCC2)nc1 (centres undefined) | -1
Cc1csc2sc(-c3ccnc(SCC(=O)Nc4ccc(Cl)cc4Cl)n3)c(C)c12 | -0.26
Cc1ccc(/C(O)=C2\C(=O)C(=O)N(c3ccccn3)C2c2ccc(F)cc2)cc1 (centres undefined) | 0.39
CCN(CC)C(=O)c1sc2nc3c(cc2c1N)CCCC3 | 1.7
CCOC(=O)N1CCc2c(sc(NC(=O)CN3CCc4ccccc43)c2C#N)C1 | 5.3*
N#C/C(=N\Nc1ccc(F)cc1)C(=O)c1ccccc1Cl | 0.3
Cc1cc(C)c2c(c1)-c1cc(C)nn1C(c1sccc1C)N2 (centres undefined) | 0.02
CC1(C)CC(=O)C=C(SCc2cccc(Cl)c2)S1 | 4.5*
COC(=O)C1=C(C)NC2=C(C(=O)CCC2)C1c1cc([N+](=O)[O-])c(C)s1 (centres undefined) | -1.9
SMILES | Dicer processing
Cc1cccc(NC(=S)N(CCC#N)C2CCCCC2)c1 | -0.52
CCc1cc2c(=O)c(-c3nc4ccccc4[nH]3)coc2c(CN(CC)CC)c1O | 0.96
N#C/C(=N\OC(=O)c1ccc(Cl)cc1)S(=O)(=O)c1ccc(Cl)cc1 | -3.8
Cc1ccnc(NS(=O)(=O)c2ccc(N3C(=O)C4CCCCC4C3=O)cc2)n1 (centres undefined) | 8.1*
O=C(OCc1ccc(Cl)cc1)c1cnc(NNC(=O)C(Cl)Cl)nc1C(F)(F)F | 2
CC(C)(C)c1ccc(N=C(C#N)C2=C(O)c3ccccc3C2=O)cc1 | 3.1*
CSc1nc(C)nc(Nc2ccc(Cl)cc2Cl)c1C#N | -0.83
Nc1ccc(-c2nc3ccc(N)cc3o2)cc1 | -0.21
O=C(O)CCCNc1n[nH]c(=O)[nH]c1=O | 2.4
Cc1ccc(C)c(C(Nc2ccccn2)c2ccc3cccnc3c2O)c1 (centres undefined) | 9
CCCCCn1c(NCCO)nc2c1c(=O)[nH]c(=O)n2C | 3.6*
CCOC(=O)CCCn1c(NCc2ccccc2)nc2c1c(=O)n(C)c(=O)n2C | 0.2
